Results taken from PubChem BioAssay (Tox21).
Records with an inconclusive call do not appear. Values without a mark were called inactive. Activity calls are given as the source filed them. The call rests on the fitted dose curve; in most records, active means well fitted inhibition curve with a large enough effect in the repeat runs; inconclusive means weak or mixed curves, or effect the other way; inactive means no such curve, though single readings can be large or run the other way.

target: Nuclear receptor ROR-gamma (Homo sapiens) (UniProt P51449); test: qHTS assay to identify small molecule antagonists of the retinoid-related orphan receptor gamma (ROR-gamma) signaling pathway (AID 1159521; further: nearly all actives have a fitted effect of over 50% in size; on activity change, negative = inhibition: top concentration of the series differs between compounds); settings: Tet-on RORgamma CHO cells, RORE-luciferase, 16 h; series mostly up to 92.4 µM; activity change, negative = inhibition: at the top concentration
Procedure, shortened: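 RORγ antagonism is scored from reduced reporter luminescence in Tet-on CHO cells. Induction used 1 uM final doxycycline hyclate for 16 h at 37 C, following a 2 h compound exposure.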
On the % scale 0 is the no-effect control and ±100 the full control effect; potency means the concentration at half of the fitted maximal effect.

SMILES	activity change, negative = inhibition	Potency
CCC(=O)c1ccccc1	7.3%	–
CNC(=O)N(C)c1nc2ccccc2s1	108%	–
COc1ccc(C(=O)N2CCCC2=O)cc1	38.5% [at 42.5 µM]	–
COC(=O)C(C)Oc1ccc(Oc2ccc(Cl)cc2Cl)cc1 (stereo not given)	-6.43%	–
Fc1cc(Br)ccc1CBr	14.4% [at 42.5 µM]	–
CN/C(=N\[N+](=O)[O-])NCC1CCOC1 (stereo not given)	-8.2%	–
CC(C1CC1)C(O)(Cn1cncn1)c1ccc(Cl)cc1 (stereo not given)	-14.1%	–
C[N+](=O)[O-]	9.95%	–
Nc1c(Br)cc([N+](=O)[O-])cc1[N+](=O)[O-]	-6.72%	–
COc1cc(OC)nc(NC(=O)NS(=O)(=O)c2ncccc2OCC(F)(F)F)n1	-4.48%	–
CCS(=O)(=O)CCSP(=O)(OC)OC	20.7%	–
O=C1CN2CCOC2(c2ccccc2Cl)c2cc(Cl)ccc2N1 (stereo not given)	-11.6% [at 42.5 µM]	–
O=[N+]([O-])c1ccc(CBr)cc1	-1.98%	–
CC1=NNC(=O)N(/N=C/c2cccnc2)C1	0.507%	–
Cc1cccc(C#N)c1	-1.77%	–
C(CCOCC1CO1)COCC1CO1 (stereo not given)	3.22%	–
CC1=C(C(=O)O)N2C(=O)[C@@H](N)[C@H]2SC1	27.3% [at 19 µM]	–
CC1(C(=O)Nc2ccc(O)c(Cl)c2Cl)CCCCC1	-15.7%	–
CC1=C(C(=O)Nc2ccccc2)S(=O)(=O)CCO1	–	27.3 µM (active)
CC(C)CC#N	2.43%	–
CCOP(=O)(OCC)OP(=O)(OCC)OCC	14.9%	–
CC(=O)C(Cl)Cl	33.9%	–
CSc1nc(N=[N+]=[N-])nc(NC(C)C)n1	-3.01%	–
c1cc2c(c(N3CCNCC3)c1)OCCO2	8.79% [at 42.5 µM]	–
CC(C(O)c1ccccc1)N(C)C/C=C/c1ccccc1 (stereo not given)	-0.303% [at 42.5 µM]	–
